# Bioassay records as filed in PubChem BioAssay.
# AHR act: AHR activators, primary screen, cell-based, luminescence, luciferase reporter, human. Aryl hydrocarbon receptor (Homo sapiens), P35869. AHR-responsive luciferase reporter cells. activation, % at 5 µM. 320,000 tested, 2.5% active. AID 2796, 2010; in the data active = activation above about 47%;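 note: 0% = vehicle wells and 100% = reference agonist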
# NTR1 ag: agonists of human NTR1, primary screen, imaging, U2OS cells, beta-arrestin-GFP, high content; NTR1-U2OS beta-arrestin-GFP spot imaging, agonist mode; 330,000 tested, 0.17% active; activation, % at 20 µM; AID 493036, 2011;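 active = activation at or above 40% of the spot to cytoplasm intensity ratio, with at least 20 cells analyzed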;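 note: 0% = DMSO without peptide and 100% = 100 nM NTR1 peptide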
# Mot1-301 SUMO: yeast Mot1-301 growth rescue at high temperature, primary screen, SUMOylation pathway inhibitor project, S. cerevisiae, ATP luminescence, 38.5C; S. cerevisiae Mot1-301 growth rescue; percent above DMSO median, 100 means doubled; growth rescue, % at 18.8 µM; 320,000 tested, 1% active; AID 2716, 2010;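 active = every valid replicate shows activation above 250% relative to neutral control wells; inactive = the rest, any valid replicate at or below 250%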;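 note: OY570 slx delta 5 strain wells were the positive control but not used for scaling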
# Cardio protect: cardioprotection against H2O2-induced cell death, primary screen, uHTS, H9c2 cells, ATPLite luminescence; H9c2 cardiomyocytes, H2O2 injury protection, 2 h; protection from H2O2 cell death, % at 20 µM; 360,000 tested, 0.63% active; AID 588492, 2011;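 active = compounds giving at least 50% protection of heart cells from peroxide-induced death in the single-dose screen, raw or plate-pattern-corrected value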;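 note: 0% = DMSO wells with peroxide and 100% = DMSO wells without peroxide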
# AI-2 QS modul: Vibrio harveyi AI-2 quorum sensing modulators, primary screen, JMH597 strain, luminescence/OD600 ratio | Vibrio harveyi JMH597 AI-2 luminescence/OD600 ratio, 9 h; stronger effect = lower value; strain lacks LuxN and CqsS sensors; 0 = neutral-control median | activity change, % at 7.5 µM | 300,000 tested, 0.4% active | AID 2094, 2009; in the data active = activity change below about -75%, passing the limit was not always enough;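 note: luminescence divided by OD600 gain over 9 h not by final OD600 alone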
# GRIN3A LBD mod: binders of NR3A ligand-binding domain, primary screen, biophysical, differential scanning fluorimetry, uHTS. 340,000 tested, 2.5% active. AID 1259313, 2017. NR3A LBD differential scanning fluorimetry, Tm shift; 0% = protein alone, 100% = glycine-bound protein. Glutamate receptor ionotropic, NMDA 3A (GRIN3A) ligand-binding domain. Tm shift relative to glycine control, % at 25 µM;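 active = melting temperature shift of at least 10% of the positive control shift, at one fixed dose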
# AHR act confirm: AHR activators, confirmation, cell-based, luminescence, luciferase reporter, human. shares compounds with AHR act. human cells, AHR-responsive luciferase reporter. activation, % at 9 µM. 2,300 tested, 87% active. AID 2845, 2010; in the data active = activation above about 49%;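 note: HepG2 hepatoma cells carrying a DRE-driven firefly luciferase reporter; 0% = vehicle wells and 100% = reference agonist wells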
# PXR act counter: human PXR activators, counter-screen for AHR activator project, cell-based, luciferase luminescence | 2,300 tested, 88% active | cell-based PXR reporter | shares compounds with AHR act | activation, % at 11.6 µM; in the data active = activation above about 11%;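 note: human hepatoma DPX-2 cells expressing full-length human PXR; 0% = DMSO and 100% = reference agonist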
# Target sequence (O75469 whole entry, looked up): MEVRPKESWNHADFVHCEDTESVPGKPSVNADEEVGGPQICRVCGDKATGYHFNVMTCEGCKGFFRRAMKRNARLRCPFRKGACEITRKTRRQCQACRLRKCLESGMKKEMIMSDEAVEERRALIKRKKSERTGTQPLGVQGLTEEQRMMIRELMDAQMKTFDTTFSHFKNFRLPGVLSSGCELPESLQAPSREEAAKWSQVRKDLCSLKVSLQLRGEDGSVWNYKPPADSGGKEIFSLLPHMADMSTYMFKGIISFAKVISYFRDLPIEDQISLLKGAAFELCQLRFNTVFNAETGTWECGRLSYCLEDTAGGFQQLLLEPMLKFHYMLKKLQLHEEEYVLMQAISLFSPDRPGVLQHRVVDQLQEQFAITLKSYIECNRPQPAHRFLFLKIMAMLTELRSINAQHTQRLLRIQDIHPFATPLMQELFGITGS
# * = called active by the depositor; / = not tested or not shown. Compounds with a hit are over-represented: about 6.2% of the library has one in this group of screens.
SMILES,AHR act,NTR1 ag,Mot1-301 SUMO,Cardio protect,AI-2 QS modul,GRIN3A LBD mod,AHR act confirm,PXR act counter
c1ccc(-c2ccc(-c3csnn3)cc2)cc1,86*,0,-4,-6,9,-42,96*,17*
O=C(CSc1nc2c([nH]c3ccccc32)c(=O)n1-c1ccccc1F)NCC1CCCO1 (stereo not given),96*,2,-10,6,4,-1,98*,112*
COc1ccc(CN2CCN(Cc3ccc(Br)cc3)CC2)c(OC)c1OC,0,0,22,-7,28,0,/,/
CCc1c(C)nc2cc(-c3ccc(Cl)cc3)[nH]n2c1=O,113*,0,0,-5,/,-5,95*,22*
CCC(CC)C(=O)N(C)c1c(C)nc2c(OCc3ccc(C#N)cc3)cccn12,/,/,/,1,/,/,/,/
O=C(N/N=C/c1ccsc1)c1cc2ccccc2o1,22,1,20,2,18,3,/,/
CS(=O)(=O)N1CCN(C(=O)c2cc(-c3cccnc3)nc3ccc(Br)cc23)CC1,2,1,55,28,12,-1,/,/
Cc1ccc([C@H]2C(C(=O)O)=CC[C@@H](c3ccc(Cl)cc3)N2S(=O)(=O)c2ccc(C)cc2)cc1,0,10,242,-7,/,-7,/,/
Cc1cccc(NC(=O)c2cnc3scc(C)n3c2=O)c1,79*,2,340,2,2,0,96*,57*
Cc1nc(N)sc1C(=O)Nc1ccccc1,105*,0,26,-3,7,-44,46,23*
CCc1nc2ccc(C(=O)NCCOc3ccc(OC)cc3)cn2c1N(CCC(C)C)CCN(C)C,/,/,/,-2,/,/,/,/
COc1ccccc1NC(=O)NC1(C(=O)N2CCN(C)CC2)CCCCC1,-1,2,167,11,7,-2,/,/
Cc1ccc(-c2cnc3n2CCCCC3)cc1,7,1,-7,-2,12,-4,/,/
Cc1cccc(-c2sc(Nc3ccccc3)n[n+]2-c2ccccc2)c1,108*,1,1,-6,/,-6,50*,132*
O=C(c1ccccc1)N1CCN(C(=O)c2nn3c(C(F)(F)F)cc(-c4ccccc4)nc3c2Br)CC1,0,4,-21,1,9,-1,/,/
CC(O)C(NS(=O)(=O)c1ccc2ccccc2c1)C(=O)OCC(=O)Nc1ccccc1OC(F)F (stereo not given),/,/,/,0,/,-2,/,/
COC(=O)CC(NC(=O)Nc1ccccc1F)c1ccc2c(c1)OCO2 (stereo not given),0,-2,3,4,-7,-2,/,/
CCCCN(C=O)c1c(CC)nc2ccc(C(=O)NCCc3ccccn3)cn12,/,/,/,15,/,/,/,/
O=C(Nc1ccc(Cl)c(Cl)c1)c1ccc(Cl)c(Cl)c1,168*,9,-6,-17,5,42*,159*,33*
CC(C)(C(=O)N1CCC1(C)C(=O)NS(=O)(=O)c1cccc(C#N)c1)c1ccccc1 (stereo not given),/,/,/,1,/,/,/,/
Brc1ccc(Nc2nc3ccccc3n3nnnc23)cc1,94*,10,-2,/,11,/,108*,75*
COc1ccc(S(=O)(=O)N2CCCCC2)cc1NC(=O)c1cccc(S(=O)(=O)N2CC(C)OC(C)C2)c1 (stereo not given),/,/,/,1,/,-1,/,/
Cc1[nH]c2ccccc2c1/C=N/NC(=O)CCC(=O)NCc1ccccc1,18,-1,393,1,6,-1,/,/
Nc1ncnc2c1ncn2[C@@H]1O[C@H](CNS(=O)(=O)c2ccc3c(c2)CCN(C(=O)C(F)(F)F)C3)[C@@H](O)[C@H]1O,/,3,/,-1,/,3,/,/
O=C(Nc1ccc(F)cc1)c1oc2ccccc2c1NC(=O)C1CCCC1,91*,15,16,2,9,13*,136*,36*
SMILES,AHR act,NTR1 ag,Mot1-301 SUMO,Cardio protect,AI-2 QS modul,GRIN3A LBD mod,AHR act confirm,PXR act counter
c1ccc(-c2csc(=Nc3cccnc3)n2CC2CCCO2)cc1 (stereo not given),80*,3,1,-8,4,-2,55*,97*
CC(C)c1ccc(NC(=O)N2CCc3ccccc3C2)cc1,114*,0,20,-1,14,-27,96*,93*
Cc1nc(NC(=O)COc2ccccc2)sc1C(=O)Nc1cccc(Cl)c1,31,3,25,3,3,7,/,/
CN(Cc1ccccc1)C(=O)c1csc([C@@H]2C[C@H](O)[C@@H](CO)O2)n1,/,/,/,0,/,/,/,/
Cc1ccc(C)n1-c1ccc(N2CCOCC2)cc1,4,-3,-2,3,57,-1,/,/
Cc1cc(SCC(=O)c2cccs2)nc2ccccc12,99*,2,437,-20,8,-2,103*,155*
COc1ccc(-c2csc(C(C)(O)c3ccccc3)n2)cn1 (stereo not given),/,/,/,1,/,/,/,/
Cn1nccc1C(=O)Nc1ccc2c(c1)OCO2,104*,1,-8,-2,9,0,60*,19*
CCOc1ccc(/C=N/NC(=O)c2cc3c(OC)cc(OC)cc3[nH]2)cc1OC,85*,4,-5,45,17,-3,86*,21*
C=CCNc1sc(C(=O)c2ccccc2)c(N)c1-c1nc2ccccc2s1,132*,1,-9,-13,3,-1,90*,44*
COc1cc2c3c(c1)C1(C(=O)N3C(C)(C)C=C2C)C(C#N)=C(N)Oc2cc(O)ccc21 (stereo not given),93*,2,-14,1,7,-22,39,2
N/C(=N\OC(=O)c1ccc(Br)o1)c1ccccn1,79*,0,-12,-13,31,2,29,22*
COc1ccc(CCNc2nc(-c3ccccn3)cs2)cc1OC,85*,1,2,-8,29,2,80*,27*
C/C(=N/NC(=O)c1ccncc1)c1c[nH]c2ccccc12,42,-1,-27,7,14,4,/,/
CC(=O)N1N=C2c3ccccc3CCC2C1c1ccc(F)cc1 (stereo not given),99*,4,21,5,6,1,108*,29*
CN(C)Cc1csc(NC(=O)Nc2ccccc2C(C)(C)C)n1,/,/,/,2,/,/,/,/
CC(=O)Nc1ccc(S(=O)(=O)N(C)CC(=O)N2CCN(C(=O)c3ccco3)CC2)cc1,-2,0,-21,2,/,-1,/,/
